# In the supplement of paper PMC11577813, “Eurasian spruce bark beetle detects lanierone using a highly expressed specialist odorant receptor, present in several functional sensillum types” (BMC Biology, 2024):
# ± gives the standard deviation of the averaged measurements.
# System: (4S)-cis-verbenol A-neuron OSN class
# Test: net action potential response of A-neuron (blank-subtracted) (spikes/s (Hz)); higher = stronger excitation
# Conditions: 10 µg on filter paper; neuron: A neuron (large spike amplitude)
# Protocol: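 Single sensillum recordings from antennal olfactory sensilla of live adult Ips typographus. Each compound was 10 µg in paraffin oil on filter paper, delivered as a 0.5 s puff. Net response = spikes in the first 0.5 s of response minus the 0.5 s pre-stimulus count, doubled to give Hz, with blank response subtracted. Values are for the large-spike A-neuron class of each of seven sensillum types that co-house the lanierone B-neuron; N = 1-4 sensilla, averaged.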
row,SMILES,net action potential response
1,"c1ccc2c(c1)CCO2 [2,3-Dihydrobenzofuran]",0 ± 2
2,CC(C)[C@@]12CC[C@@](C)(O)[C@@H]1C2 [(+)-trans-4-Thujanol],-0.667 ± 3.1
3,C=C(C)C1CC=C(C)C(=O)C1 (racemic) [(±)-Carvone],2 ± 4
4,CC(=O)OCCc1ccccc1 [2-Phenethyl acetate],-2 ± 4
5,"CC1=CCC2C(C1)C2(C)C (single isomer, unassigned; (+)) [(+)-3-Carene]",3.33 ± 7
6,CC12CCC(CC1=O)C2(C)C (racemic) [(±)-Camphor],-2.67 ± 8.1
7,C=Cc1ccccc1 [Styrene],1.33 ± 9
8,CC(=O)OCc1ccccc1 [Benzyl acetate],1.33 ± 8.1
9,CC(=O)c1ccccc1 [Acetophenone],0.667 ± 1.1
10,C[C@]12CCC[C@](C)(OC1)O2 (racemic) [(±)-Frontalin],-2 ± 4
11,"COc1ccc(C)cc1OC [3,4-Dimethoxytoluene]",-2.67 ± 2.3
12,CC1=CCC(C(C)C)=CC1 [γ-Terpinene],-5.33 ± 4.2
13,CC(=O)OC/C=C(\C)CCC=C(C)C [Geranyl acetate],-2.67 ± 4.2
14,CC1=CC(=O)[C@@H]2C[C@H]1C2(C)C [(-)-Verbenone],24.7 ± 25
